Assay outcomes deposited in PubChem by Broad Institute.
Shown is part of a subset that was picked to be rich in hits.
BL2 CD40 inh – inhibitors of CD40-induced NF-kB signaling, primary screen, BL2 cells, luciferase reporter, single point | CD40L-induced, 4 h | inhibition, % at 10 µM | 83,000 compounds, 0.94% hits | AID 1053188, 2014;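 active = mean inhibition of at least 50% with a set share of replicates also reaching that level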;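 note: 0% = neutral control wells and 100% = IKK inhibitor VII at 50 µM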
* hit, by the source's call; + = active, no number; [ ] = another dose, or the depositor's remark.

SMILES | BL2 CD40 inh
CC(C)NC(=O)N(C)C[C@@H]1Oc2ccc(N(C)C)cc2CC(=O)N(C)C[C@H]1C | -0.5
CC(=O)NC[C@@H]1[C@H](c2ccc(-c3ccccc3F)cc2)[C@@H](CO)N1C(=O)C1CC1 | 3.3[25 µM]
COCC(=O)N1[C@H](C#N)[C@@H](c2ccccc2-c2cccc(OC)c2)[C@@H]1CO | -14.8[25 µM]
CN1c2ccc(-c3ccccc3)cc2[C@H]2[C@H](CCN2C(=O)c2ccccn2)[C@@H]1CO | -4.8
CC(C)CN(C(=O)COC(=O)c1cnc(Cl)c(Cl)c1)c1c(N)n(Cc2ccccc2)c(=O)[nH]c1=O | 41.5
CC(=O)N(C)C[C@H]1Oc2ccc(N)cc2C(=O)N(C)C[C@@H]1C | 7.4
CCN(CC)CC(C)(C)C(=O)/C=C/c1ccc(/C=C/C(=O)C(C)(C)CN(CC)CC)cc1 | 74.8*
O=S(=O)(c1ccccc1)N1[C@@H]2CNC[C@H]1C2c1ccc(-c2ccccc2)cc1 (stereo partly specified) | -14.3
C[C@H]1CN(C)C(=O)c2cc(NS(C)(=O)=O)ccc2O[C@@H]1CN(C)S(C)(=O)=O | 2.2
CC(=O)N1CCN(c2ccc(OCC3COC(Cn4ccnc4)(c4ccc(Cl)cc4Cl)O3)cc2)CC1 (stereo unspecified) | -9.2[25 µM]
NC(=O)CCN1CCCCC1 | -5.3
C[C@@H]1CN([C@@H](C)CO)C(=O)c2ccccc2-c2ccccc2CO[C@H]1CN(C)S(=O)(=O)c1ccc(C#N)cc1 | 5.2
O=C(Nc1ccc(Cl)c(S(=O)(=O)N2CCOCC2)c1)c1cn2ccccc2n1 | 5.8
CCN(CC(=O)Nc1cc(Cl)ccc1C)C(=O)CSCc1c(C)noc1C | 1.4
CN(C)S(=O)(=O)c1cccc(-c2cn3ccccc3n2)c1 | -27.8
COc1ccc(C(=O)/C=C/C(=O)N(CC(=O)NCCC(C)C)Cc2cccs2)c(O)c1 | 89.8*
COC(=O)c1ccc(CSCc2ccc(C(=O)OC)o2)o1 | 12.2
C[C@@H]1C[C@H](Nc2ccccc2)c2ccccc2N1C(=O)c1cccnc1 | 19.6*
O=C(N/N=C/c1cccc(O)c1)c1ccc2c(c1)OCCO2 | 75.1*
N#C[C@@H]1[C@H](c2ccc(C#CC3CCCC3)cc2)[C@@H](CO)N1C(=O)c1cccc(F)c1 | 65.6*
CC(=O)c1cnc(-c2ccccc2Cl)s1 | 1.1
COC(=O)CCCSc1nccn1-c1ccccc1 | -8.1
CO[C@@H](C(=O)N(C)C[C@@H]1OCc2ccccc2-c2ccccc2C(=O)N([C@H](C)CO)C[C@H]1C)c1ccccc1 | -11.3[25 µM]
Nc1cccc2nc3ccccc3cc12 | +
CC(C)(C)n1ncc2c(=O)n(CC(=O)c3ccccc3)cnc21 | -82.1
SMILES | BL2 CD40 inh
O=C(Nc1nc2ccc(F)cc2s1)C1CC(=O)N(c2ccc3c(c2)OCCO3)C1 (stereo unspecified) | 27.6
Oc1ccc(CN2CCCc3ccccc32)c2cccnc12 | 10.7
O=C(c1ccccc1)c1cc(-c2ccccc2)on1 | 73.3*
O=C1[C@H](Cc2ccc(F)cc2)CCn2cc(nn2)COC[C@H]2CCCN12 | -7.9[25 µM]
O=C1CC(=O)OC(c2ccc([N+](=O)[O-])cc2)O1 | 85.7*
CC(C)NC(=O)N1[C@@H]2CN(C)C[C@H]1C2c1ccc(Br)cc1 (stereo partly specified) | 4.6
C[C@@H]1CN([C@@H](C)CO)C(=O)Cc2cc(NS(=O)(=O)c3ccccc3)ccc2O[C@H]1CN(C)Cc1ccc(Cl)c(Cl)c1 | 68.3*
CCOC(=O)c1cc2c(=Cc3ccc(N(C)C)cc3)c3ccccc3n2[n+]1C | 24.3
C[C@H]1CN([C@@H](C)CO)C(=O)c2ccccc2-c2ccccc2CO[C@@H]1CN(C)C(=O)c1ccncc1 | -14.2
C[C@@H]1CN([C@H](C)CO)C(=O)c2cc(C3=CCCCC3)cnc2O[C@@H]1CN(C)S(=O)(=O)c1cn(C)cn1 | 4.6[25 µM]
N#C[C@H]1[C@@H](c2ccc(C#Cc3ccc(F)cc3)cc2)[C@H](CO)N1C(=O)Nc1ccc(F)cc1 | -12.0
CO[C@H]1CN(C)C(=O)c2ccc(NS(C)(=O)=O)cc2OC[C@@H](C)N(C(=O)CN(C)C)C[C@@H]1C | -9.7[25 µM]
CCCC(=O)Nc1cc(-c2nn(C)c(=O)c3ccccc23)ccc1N1CCCCC1 | 1.2
O=C(Nc1ccc2c(c1)[C@H]1C[C@H](CC(=O)N3CCCCC3)O[C@H](CO)[C@H]1O2)NC1CCCC1 | 2.4
C[C@@H]1CN([C@H](C)CO)C(=O)c2cc(NS(=O)(=O)c3cccs3)ccc2O[C@@H](C)CCCCO[C@@H]1CN(C)Cc1ccc(Cl)c(Cl)c1 | 42.4[25 µM]
C[C@@H]1CN([C@H](C)CO)C(=O)c2c(c3ccccc3n2C)-c2ccccc2CO[C@H]1CN(C)C(=O)c1cc(Cl)cc(Cl)c1 | 51.4*[25 µM]
CCOC(=O)C1=C(C)NC(C)=C(C(=O)OC)C1c1cccc([N+](=O)[O-])c1 (stereo unspecified) | -28.5
COCC(=O)Nc1ccc2c(c1)[C@H]1C[C@@H](CC(=O)N[C@@H](C)c3ccccc3)O[C@@H](CO)[C@H]1O2 | 0.5[25 µM]
Cc1cccnc1NCc1ccc(O)c2ncccc12 | 58.7*
CC(C)NC(=O)N1[C@H](C#N)[C@@H](c2ccc(C#CC3CCCCC3)cc2)[C@H]1CO | 2.2
CN1C(=O)c2cc(NC(=O)c3cnccn3)ccc2OC[C@H]2O[C@H](CC(=O)NCC3CC3)CC[C@@H]21 | -2.9
CCC(=O)N1C[C@H](O)COC[C@H]2O[C@@H](CC(=O)NCc3ccc(Oc4ccccc4)cc3)CC[C@@H]21 | 2.3[25 µM]
Cc1ccc(CN2C(=O)S/C(=C\c3ccccc3OCC(=O)O)C2=O)cc1 | 7.2
CC(NCCc1ccc(O)cc1)C(O)c1ccc(O)cc1 (stereo unspecified) | -0.6
O=C1C(F)=CC(COC(c2ccccc2)(c2ccccc2)c2ccccc2)OC1n1cc(F)c(=O)[nH]c1=O (stereo unspecified) | 100.7*
SMILES | BL2 CD40 inh
Cc1ccc(-n2cnnn2)c2cccnc12 | 2.1
COc1cc(/C=N/n2cnnc2)ccc1OC(=O)c1cccnc1 | 18.7
O=C(C[C@@H]1C[C@@H]2c3cc(NC(=O)C4CCC4)ccc3O[C@@H]2[C@@H](CO)O1)NCc1ccccn1 | -1.9[25 µM]
O=C(Nc1cccc(Cl)c1)N1C[C@@H]2[C@H](c3ccccc31)[C@H](CO)N2C(=O)C1CCCC1 | -5.6[25 µM]
CCCC#Cc1ccc2c(c1)[C@@H]1[C@@H](CCN1C(=O)C1CC1)[C@@H](CO)N2 | -36.3
N#C[C@@H]1[C@@H](c2ccc(C3=CCCC3)cc2)[C@@H](CO)N1C(=O)NC1CCCC1 | -1.2
C[C@@H]1CCCCO[C@@H](CN(C)Cc2ccc(Cl)c(Cl)c2)[C@H](C)CN([C@@H](C)CO)C(=O)c2cc(NS(=O)(=O)c3cccs3)ccc2O1 | 38.9[25 µM]
O=C(Cn1cnnn1)NCCc1ccc(Cl)cc1Cl | 8.1
CN(C)CC(=O)N1[C@H](C#N)[C@@H](c2ccc(/C=C/c3ccccc3)cc2)[C@H]1CO | 31.1[25 µM]
